# Bioassay records (PubChem)
# USP30 block: blocks human USP30 ubiquitin-rhodamine cleavage; purified USP30, Ub-rhodamine cleavage fluorescence; 47,000 tested, 5.3% active; inhibition, % at 25 µM; AID 1645860; Q70CQ3
# USP17 block: blocks human USP17 ubiquitin-rhodamine cleavage. A8MUK1. purified USP17, Ub-rhodamine cleavage fluorescence, 3 h. inhibition, % at 50 µM. 47,000 tested, 6.5% active. AID 1645855
# OTUD3 inh: blocks human OTUD3 ubiquitin-rhodamine cleavage. Q5T2D3. AID 1645858. inhibition, % at 25 µM. purified OTUD3, Ub-rhodamine fluorescence, 2 h. 47,000 tested, 0.7% active
# Target sequence (Q5T2D3 whole entry, looked up): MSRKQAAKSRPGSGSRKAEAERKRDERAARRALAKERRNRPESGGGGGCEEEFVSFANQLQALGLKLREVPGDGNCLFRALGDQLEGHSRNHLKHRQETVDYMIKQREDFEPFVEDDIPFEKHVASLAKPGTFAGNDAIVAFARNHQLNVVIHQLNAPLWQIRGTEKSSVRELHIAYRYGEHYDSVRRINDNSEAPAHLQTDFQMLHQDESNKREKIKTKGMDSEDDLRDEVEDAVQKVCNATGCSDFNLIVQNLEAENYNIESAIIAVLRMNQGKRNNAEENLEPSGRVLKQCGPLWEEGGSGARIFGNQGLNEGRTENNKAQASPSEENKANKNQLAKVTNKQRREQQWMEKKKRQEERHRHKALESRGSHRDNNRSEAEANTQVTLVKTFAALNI
# USP28 inh: blocks human USP28 ubiquitin-rhodamine cleavage; purified USP28, Ub-rhodamine cleavage fluorescence, 30 min; inhibition, % at 25 µM; 47,000 tested, 3% active
# An asterisk follows results filed as active; . = not tested or not shown. Compounds with a hit are over-represented: about 11% of the library has one in this group of screens. Rule as the data show it: active = inhibition above about 30%; inactive = the rest.
SMILES,USP30 block,USP17 block,OTUD3 inh,USP28 inh
Cc1ccc(NC(=O)Cn2c(=O)n(CC(=O)NCCc3ccccc3)c(=O)c3sccc32)cc1C,47*,23,1,11
COc1cc(OC)c2c(c1)C(=O)C1=C(COC(C)(O)C1)C2=O (centres undefined),-16,82*,13,37*
Cc1ccc(C(=O)Nc2ccc3c(c2)C(=O)N(C)c2ccccc2O3)cc1C,11,4,8,55*
COc1ccc(NC(=O)C2C3C=CC4(O3)C2C(=O)N(Cc2ccccc2)C4C(=O)NC2CCCCC2)cc1 (centres undefined),40*,12,10,0
COc1ccc(NC(=O)c2ccc(-c3ccc(N4CCCC4)nn3)cc2)c(OC)c1,6,41*,10,13
COc1ccccc1Nc1ncc(C(=O)NCc2ccc3c(c2)OCO3)c2ccccc12,14,32*,10,5
O=C(Nc1ccc(-c2nc3ccccc3o2)cc1)c1ccc(S(=O)(=O)N2CCc3ccccc3C2)cc1,34*,35*,10,4
CNC(=O)c1cccc2c1CCN2C(=O)Nc1ccccc1,8,0,8,9
Cn1c2ccccc2c(=O)c2c(=O)n(Cc3ccccc3)c(-c3ccccc3F)nc21,-15,66*,-15,0
CCc1ccc(Nc2nc3ccncc3n(Cc3ccccc3)c2=O)cc1,6,-5,2,-9
Cc1cc(C)cc(NC(=O)C2(C)Oc3cccnc3N(C)C2=O)c1 (centres undefined),1,-15,-4,-9
Cc1nc2c(c(=O)c3ccccc3n2C)c(=O)n1Cc1ccco1,-32,12,15,15
CCCCCCC(C)/C=C(C)/C=C/C(=O)N[C@H]1CC2(O[C@H]1O)[C@@H]1O[C@@H]1C(=O)[C@@H]1O[C@@H]12 (some centres undefined),42*,30*,-9,5
COc1ccc2nc(SCC(=O)Nc3ccc(NC(C)=O)cc3)n(S(=O)(=O)c3ccc(Cl)cc3)c2c1,-5,-14,-13,-3
Cc1ccc2[nH]c3c(=O)n(CCN4CCCC4)cnc3c2c1,5,5,11,13
Cc1ccc(S(=O)(=O)N2CCC3(C2)C(=O)Nc2ccccc23)cc1 (centres undefined),-25,3,-8,4
O=C(NC1CC1)c1cc(-c2cccnc2)n(-c2ccccc2)n1,31*,16,12,16
COc1cc(OC)c(NC(=O)Cn2c(=O)n(Cc3ccccc3Cl)c(=O)c3cc(OC)c(OC)cc32)cc1Cl,60*,29,24,36*
COc1ccc(NC(=O)C2CCCN(S(=O)(=O)N3CCC(C)CC3)C2)cc1 (centres undefined),16,38*,0,0
COC(=O)c1cn(CC(=O)N2CCCc3ccccc32)c2ccccc12,17,41*,16,12
Cc1nc(C)n(CC2CN(Cc3cc(C#N)ccc3F)CCO2)n1 (centres undefined),-32,-18,-14,-20
CCOc1ccc(CC(=O)Nc2cc(N3CCCS3(=O)=O)ccc2C)cc1,43*,8,11,14
Cc1ccc(NC(=O)Cn2c(-n3nc(C)cc3C)nc3c(c2=O)CCCC3)c(C)c1,31*,59*,13,8
Cn1c(CCN2CCCC2)nc2cc(NC(=O)c3ccccc3)ccc21,-23,59*,-6,3
COc1ccc(C(=O)Nc2ccc3c(c2)Sc2ncccc2C(=O)N3C)cn1,-35,7,-3,65*
SMILES,USP30 block,USP17 block,OTUD3 inh,USP28 inh
COc1ccc(/C=C/C(=O)Nc2ccc(C)cn2)cc1,.,70*,1,.
Cc1ccc2nc(NCC(=O)Nc3ccc4c(c3)OCO4)sc2c1,1,.,-7,5
O=C(N[C@@H](Cc1ccccc1)C(=O)O)C1CCN(S(=O)(=O)c2ccc(F)cc2)CC1,-1,-5,1,-9
Cc1cccc(C(=O)Nc2onc3c2CCCC3)c1,3,1,-1,26
O=C(NCCc1ccccc1)c1cc2ccccc2c(=O)s1,.,73*,3,.
CCc1ccc(NC(=O)CSc2nnc(CNC(=O)c3ccco3)o2)cc1,-1,-6,7,8
COc1ccc(C(=O)Nc2c(-c3cccc(C)c3)c(=O)c3ccccc3n2C)cc1OC,15,6,9,0
c1ccc(-n2nnc(-c3noc(-c4ccco4)n3)c2-c2ccncc2)cc1,18,17,5,4
O=C(NCCN1CCc2ccccc2C1)Nc1ccc(C(F)(F)F)cc1,-4,-5,-3,46*
COCCNC(=O)C1CCCN(S(=O)(=O)N(C)C2CCCCC2)C1 (centres undefined),-3,-2,-2,-5
Cc1ccc(NC(=O)Nc2ccc(C)n(CC(=O)Nc3ccccc3)c2=O)cc1,.,89*,4,.
CC(C)=CCC[C@@](C)(O)[C@@H]1CC[C@@](C)(O)[C@H]1C,33*,7,7,3
COc1cccc(C2c3[nH]c4ccccc4c3C[C@@H]3C(=O)N(C4CCN(Cc5ccccc5)CC4)CC(=O)N23)c1 (some centres undefined),-62,-35,-29,-38
Cc1c(Cl)cccc1NC(=O)CSc1nc2cn(C)nc2c(=O)n1CC1CC1,27,20,2,13
COc1ccc(NC(=O)c2sc3ncn(CC(=O)N4CCN(c5ccccn5)CC4)c(=O)c3c2C)cc1OC,-1,19,3,-1
CCOc1ccc(C2C3=C(CCCC3=O)Nc3nc4ccccc4n32)cc1OC (centres undefined),-3,-1,-6,4
Cc1ccc(N2C(=O)N(CC(=O)Nc3ccc4c(c3)OCCO4)C(=O)C2C)cc1 (centres undefined),8,0,5,29
c1ccc(CCN2CCOc3nc4ccccc4cc3C2)cc1,-16,0,0,1
O=C(COC(=O)c1n[nH]c2ccccc12)Nc1ccc(N2CCCCC2)cc1,38*,59*,-7,25
C[C@H](NC(=O)c1ccc(Cl)cc1Cl)C(=O)NCc1ccco1,-2,-6,0,-5
c1ccc(-c2nnn3c2nc(NCC2CCCO2)c2ccccc23)cc1 (centres undefined),-22,-18,-16,-18
COc1ccc(C)cc1NC(=O)CN1CCC(Cc2ccccc2)CC1,18,21,16,2
Cc1ccc(NC(=O)c2cccc(-n3cnnc3)n2)cc1,.,4,3,.
O=C1c2cccc(OCc3ccc(Cl)cc3)c2CCN1Cc1cccnc1,32*,18,-2,23
CCN1CCCC1CN(Cc1cc2cc(OC)ccc2[nH]c1=O)C(=O)Nc1ccccc1Cl (centres undefined),-54,49*,-16,-30
Cc1ccc(NC(=O)c2ccn(COc3ccc(Cl)c(C)c3)n2)nc1,22,34*,-1,-6
O=C(Oc1ccc2cc(Br)ccc2c1)c1ccncc1,35*,22,3,2
CCC(C(=O)C(C)C(O)C(C)CCc1ccc(C)c(O)c1C(=O)O)C1OC(CC)(C2CCC(O)(CC)C(C)O2)CC1C (centres undefined),55*,63*,32*,41*
Cc1nc2c(c(=O)[nH]1)CC[C@@H]1CN(C(=O)Cc3cccc(F)c3)C[C@H]21,20,8,12,9
CCC1(CC)Oc2ccc(C(=O)CCN(C)C)cc2O1,35*,7,27,14
